G9a block = qHTS Assay for Inhibitors of Histone Lysine Methyltransferase G9a | Histone-lysine N-methyltransferase EHMT2 (Homo sapiens), Q96KQ7 | G9a H3K9 monomethylation, AlphaScreen, 2 h | Potency, µM (titrated, usually from 102 µM), inactives show at the highest dose activity, negative = inhibition, hits mostly inhibitors | actives 8.8% (n = 350,000) | AID 504332, 2011; further: on the % scale 0 is the no-effect control and ±100 the full control effect; nearly all actives have a fitted effect of over 75% in size
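Enzyme 20 nM + cpd, 15 min RT; add b-H3K9 pep 500 nM / SAM 20 uM; 2 h RT; anti-H3K9me1 Ab 0.5 ug/mL + SA donor / anti-rabbit acceptor beads 20 ug/mL each, 10 min; AlphaScreen read.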
Sfp inh = qHTS Assay for Inhibitors of Bacillus subtilis Sfp phosphopantetheinyl transferase (PPTase). 4'-phosphopantetheinyl transferase ffp (Bacillus subtilis), Q9F4F7. Biochemical Sfp PPTase activity, qHTS. Potency, µM, inactives show largest response in the series, negative = inhibition, hits mostly inhibitors. actives 3.5% (n = 310,000);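 further: the enzyme is Sfp with the accession as filed and its product quenches rhodamine fluorescence; 0% = enzyme reaction without inhibitor and -100% = no enzyme wells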
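After 15 min at room temperature with compound, 15 nM Sfp received 5 uM rhodamine-CoA plus 12.5 uM BHQ-2-ybbR (50 mM Hepes pH 7.6, 10 mM MgCl2). Rate came from the fluorescence difference over 30 min, ex 525/em 598 nm.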
JMJD2A Tudor = qHTS Assay for Inhibitors of JMJD2A-Tudor Domain; actives 4.4% (n = 390,000); Potency, µM (series often up to 114 µM), without a hit: top-dose activity change, negative = inhibition, hits mostly inhibitors; AlphaScreen JMJD2A-Tudor / H3K4me3 peptide binding; AID 504339, 2011; further: on the % scale 0 is the no-effect control and ±100 the full control effect; nearly all actives have a fitted effect of over 50% in size
HP1b chromo inh = HTS for Inhibitors of HP1-beta Chromodomain Interactions with Methylated Histone Tails; Potency, µM (top dose mostly 114 µM), for inactives: at the top dose activity change, negative = inhibition, actives largely listed as inhibitors; AlphaScreen HP1-beta / biotin-H3K9me3 peptide binding; actives 0.56% (n = 390,000); AID 540317, 2011; further: nearly all actives have a fitted effect of over 70% in size
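AlphaScreen: HP1-beta (50 nM) preformed 30 min with biotin-H3(1-18)K9me3 peptide (50 nM) in PBS pH 7.4, 0.01% Tween-20. Compound added for 30 min at RT, then streptavidin donor/nickel chelate acceptor beads (10 ug/mL) for 30 min.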
PLK1 PBD inh = qHTS for Inhibitors of PLK1-PDB (polo-like kinase 1 - polo-box domain): Primary Screen; actives 2.8% (n = 360,000); Plk1 PBD binding of FITC phosphopeptide, fluorescence polarization; Potency, µM, without a hit: max response, negative = inhibition, hits mostly inhibitors; Serine/threonine-protein kinase PLK1 (Homo sapiens), P53350; further: series mostly up to about 57 µM; on the % scale 0 is the no-effect control and ±100 the full control effect; nearly all actives have a fitted effect of over 65% in size
BAZ2B inh = qHTS Assay for Inhibitors of BAZ2B | Bromodomain adjacent to zinc finger domain protein 2B (Homo sapiens), Q9UIF8 | AlphaScreen BAZ2B-H3K14Ac peptide displacement | Potency, µM (doses to about 114 µM), for the others: top-dose activity change, negative = inhibition, actives largely listed as inhibitors | actives 4.4% (n = 360,000) | AID 504333, 2011; further: on the % scale 0 is the no-effect control and ±100 the full control effect; nearly all actives have a fitted effect of over 60% in size
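Complex of BAZ2B and biotin-H3K14Ac (50 nM apiece) forms over 30 min at RT, then faces library compounds up to 110 uM for another 30 min; AlphaScreen beads added, 20 min dark incubation, luminescence read.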
TbPYK inh = qHTS of Trypanosoma Brucei Inhibitors: Confirmatory Assay for Cherry-picked Compounds; Potency, µM (series often up to 76.9 µM), without a hit: at the top dose activity change, negative = inhibition, actives largely listed as inhibitors; recombinant TbPYK, Kinase-Glo ATP luminescence; actives 67% (n = 890); shares compounds with PLK1 PBD inh; AID 720569, 2013; further: on the % scale 0 is the no-effect control and ±100 the full control effect; nearly all actives have a fitted effect of over 70% in size
TbPYK ADP-Glo = qHTS of Trypanosoma Brucei Inhibitors: Orthogonal Assay for Cherry-picked Compounds. shares compounds with PLK1 PBD inh. recombinant TbPYK, ADP-Glo luminescence, 60 min. Potency, µM (top dose mostly 76.9 µM), inactives show at the top dose activity change, negative = inhibition, actives largely listed as inhibitors. actives 62% (n = 890); further: on the % scale 0 is the no-effect control and ±100 the full control effect; nearly all actives have a fitted effect of over 75% in size
Starred values were filed as active, the others as inactive; [ ] = remark or other dose. Rows were chosen to be rich in hits. Some 12% of all compounds tested hit in one or more screens of this group. The call rests on the fitted dose curve; in most records, active means well fitted curve in the direction sought with a large enough effect; inconclusive means small, poorly fitted or top-dose-only effect, or another doubt; inactive means no such curve, though single readings can be large; an effect the other way counts as inactive or inconclusive. Potency means the concentration at half of the fitted maximal effect.

Results for CCOC(=O)c1c(NC(=O)c2ccc(OC)cc2)sc2c1CCCCC2 ?
G9a block: inconclusive; JMJD2A Tudor: 18.0%; HP1b chromo inh: 57.0%; BAZ2B inh: 2.8%

What do the screens show for `COC(=O)C1=C(C(=O)OC)C2OC1c1cc3ccccc3cc12`?
JMJD2A Tudor: 89.1µM*; HP1b chromo inh: 1.2%; PLK1 PBD inh: 2.99µM*; TbPYK inh: 10µM*; TbPYK ADP-Glo: 12.6µM*

Results for COc1ccc(S(=O)(=O)N(C)C[C@H]2OCCCC[C@H](C)Oc3ccc(N(C)C)cc3C(=O)N([C@H](C)CO)C[C@@H]2C)cc1 ?
PLK1 PBD inh: -12.3%; TbPYK inh: 11.2µM*; TbPYK ADP-Glo: inconclusive

How did COC1CC(C)C(OC)c2cc(O)cc(c2O)NC(=O)C(C)=CC=CC(C)C(OC(N)=O)C(C)=CC(C)C1OC (configuration not stated) do in these assays?
JMJD2A Tudor: 89.1µM*; HP1b chromo inh: 70.8µM*; PLK1 PBD inh: 18.9µM*; TbPYK inh: inconclusive; TbPYK ADP-Glo: 12.6µM*

What do the screens show for `O=C1NC(=O)C(=Cc2ccc(OCC(=O)N3CCOCC3)cc2)C(=O)N1`?
G9a block: inconclusive; Sfp inh: inconclusive; JMJD2A Tudor: -11.4%; HP1b chromo inh: 54.4%; PLK1 PBD inh: 26.7µM*; BAZ2B inh: -4.3%; TbPYK inh: 17.8µM*; TbPYK ADP-Glo: inconclusive

How did Fc1cccc(CNCCc2c[nH]c3ccccc23)c1 do in these assays?
Sfp inh: 1.9%; JMJD2A Tudor: -14.6%; HP1b chromo inh: 25.6%; PLK1 PBD inh: -0.8%; BAZ2B inh: inconclusive

What do the screens show for `O=C(Nc1ccc(Br)cc1)c1cc(Br)cc(Br)c1O`?
G9a block: 2.8%[59 µM]; Sfp inh: -2.0%

Results for O=CN1CCCCC1C1CC[C@H]2CCCCN2C1 (some centres not stated) ?
Sfp inh: -14.8%

What do the screens show for `O=C1NC(=S)NC(=O)C1=Cc1ccc(Br)s1`?
Sfp inh: 15.8µM*; JMJD2A Tudor: 28.2µM*; HP1b chromo inh: inconclusive; PLK1 PBD inh: 2.12µM*; BAZ2B inh: 56.2µM*; TbPYK inh: 10µM*; TbPYK ADP-Glo: 15.8µM*

What do the screens show for `C=C(C)[C@H]1[C@H]2OC(=O)[C@@H]1[C@]1(O)C[C@H]3O[C@]34C(=O)O[C@H]2[C@@]14C`?
G9a block: 19.9%[21.5 µM]; Sfp inh: 11.2%

Screening data from PubChem.
